# What was measured:
# Conditions in all cases: Compound concentration 20.0 uM
# [1] = molecular target: Tyrosine-protein kinase ABL1 (Homo sapiens) (UniProt P00519)
# [2] = molecular target: Bromodomain-containing protein 4 (Homo sapiens) (UniProt O60885)
# [3] = molecular target: Cyclin-dependent kinase 2 (Homo sapiens) (UniProt P24941)
# [4] = molecular target: Casein kinase I isoform delta (Homo sapiens) (UniProt P48730)
# [5] = molecular target: Glycogen synthase kinase-3 beta (Homo sapiens) (UniProt P49841)
# Sequence of Glycogen synthase kinase-3 beta (Homo sapiens) (P49841 whole entry, looked up): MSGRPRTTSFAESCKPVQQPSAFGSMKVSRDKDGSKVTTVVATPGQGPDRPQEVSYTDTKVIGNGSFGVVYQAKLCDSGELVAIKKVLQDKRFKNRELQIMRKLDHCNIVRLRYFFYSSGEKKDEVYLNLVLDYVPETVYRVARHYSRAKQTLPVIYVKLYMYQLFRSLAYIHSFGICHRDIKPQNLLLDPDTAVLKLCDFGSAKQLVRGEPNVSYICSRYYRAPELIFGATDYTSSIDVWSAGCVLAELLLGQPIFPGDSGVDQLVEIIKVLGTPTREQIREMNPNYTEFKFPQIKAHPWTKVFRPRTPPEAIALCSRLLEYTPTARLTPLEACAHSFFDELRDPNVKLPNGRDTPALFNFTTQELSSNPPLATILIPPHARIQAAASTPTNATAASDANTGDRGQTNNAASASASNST
# [6] = molecular target: Mitogen-activated protein kinase 1 (Homo sapiens) (UniProt P28482)
# Sequence of Mitogen-activated protein kinase 1 (Homo sapiens) (P28482 whole entry): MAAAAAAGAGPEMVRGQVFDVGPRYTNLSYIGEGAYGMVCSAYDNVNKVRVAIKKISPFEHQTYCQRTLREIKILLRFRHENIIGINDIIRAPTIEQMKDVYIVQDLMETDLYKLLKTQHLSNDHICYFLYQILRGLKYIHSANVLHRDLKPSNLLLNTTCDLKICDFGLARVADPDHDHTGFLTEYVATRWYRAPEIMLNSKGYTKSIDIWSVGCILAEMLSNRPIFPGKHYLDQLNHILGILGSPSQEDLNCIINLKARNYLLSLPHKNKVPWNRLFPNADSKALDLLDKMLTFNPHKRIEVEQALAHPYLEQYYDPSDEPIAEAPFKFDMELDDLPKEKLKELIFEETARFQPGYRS
# [7] = molecular target: T1, Aurora kinase A (Homo sapiens) (UniProt O14965)
# T1 sequence (whole entry): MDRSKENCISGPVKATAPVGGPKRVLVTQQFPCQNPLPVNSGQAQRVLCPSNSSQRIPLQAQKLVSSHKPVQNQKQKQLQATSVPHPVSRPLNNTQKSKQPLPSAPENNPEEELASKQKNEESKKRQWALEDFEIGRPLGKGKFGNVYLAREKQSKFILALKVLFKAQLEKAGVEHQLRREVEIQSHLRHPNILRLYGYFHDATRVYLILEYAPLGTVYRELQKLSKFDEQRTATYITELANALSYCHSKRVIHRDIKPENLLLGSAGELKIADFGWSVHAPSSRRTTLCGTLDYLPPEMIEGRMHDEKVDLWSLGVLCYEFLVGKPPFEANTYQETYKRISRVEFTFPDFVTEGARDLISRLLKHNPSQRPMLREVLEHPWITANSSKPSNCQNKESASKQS
# [8] = molecular target: T2, Transcription intermediary factor 1-alpha (Homo sapiens) (UniProt O15164)
# T2 sequence (whole entry): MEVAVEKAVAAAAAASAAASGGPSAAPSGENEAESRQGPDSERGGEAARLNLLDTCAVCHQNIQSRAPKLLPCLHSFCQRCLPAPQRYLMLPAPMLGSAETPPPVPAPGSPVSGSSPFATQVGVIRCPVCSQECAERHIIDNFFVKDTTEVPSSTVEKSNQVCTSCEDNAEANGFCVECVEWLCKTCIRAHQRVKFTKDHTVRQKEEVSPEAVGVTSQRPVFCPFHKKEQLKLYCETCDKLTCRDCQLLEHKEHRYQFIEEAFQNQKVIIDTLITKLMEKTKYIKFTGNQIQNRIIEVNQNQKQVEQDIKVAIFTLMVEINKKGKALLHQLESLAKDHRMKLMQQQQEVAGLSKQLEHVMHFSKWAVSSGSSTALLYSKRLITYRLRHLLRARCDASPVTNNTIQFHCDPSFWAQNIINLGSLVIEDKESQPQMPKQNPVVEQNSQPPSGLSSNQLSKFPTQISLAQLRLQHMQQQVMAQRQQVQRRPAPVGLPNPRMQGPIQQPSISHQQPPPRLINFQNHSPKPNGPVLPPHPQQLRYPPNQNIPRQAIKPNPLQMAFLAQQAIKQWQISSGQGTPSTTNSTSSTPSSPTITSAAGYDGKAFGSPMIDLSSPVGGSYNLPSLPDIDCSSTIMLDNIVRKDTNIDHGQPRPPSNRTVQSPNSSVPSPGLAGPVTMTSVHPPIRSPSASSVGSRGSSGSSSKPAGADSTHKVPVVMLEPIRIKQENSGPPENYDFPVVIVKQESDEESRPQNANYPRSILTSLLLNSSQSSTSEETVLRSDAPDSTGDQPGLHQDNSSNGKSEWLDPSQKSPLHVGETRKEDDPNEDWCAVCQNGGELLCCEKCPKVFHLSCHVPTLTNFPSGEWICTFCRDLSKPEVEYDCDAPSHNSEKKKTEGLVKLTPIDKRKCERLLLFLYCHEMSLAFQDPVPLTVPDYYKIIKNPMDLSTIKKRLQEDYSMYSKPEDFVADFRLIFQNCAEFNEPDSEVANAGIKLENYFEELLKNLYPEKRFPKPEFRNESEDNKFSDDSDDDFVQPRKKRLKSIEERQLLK
# Sequence of Casein kinase I isoform delta (Homo sapiens) (P48730 whole entry, looked up, canonical isoform): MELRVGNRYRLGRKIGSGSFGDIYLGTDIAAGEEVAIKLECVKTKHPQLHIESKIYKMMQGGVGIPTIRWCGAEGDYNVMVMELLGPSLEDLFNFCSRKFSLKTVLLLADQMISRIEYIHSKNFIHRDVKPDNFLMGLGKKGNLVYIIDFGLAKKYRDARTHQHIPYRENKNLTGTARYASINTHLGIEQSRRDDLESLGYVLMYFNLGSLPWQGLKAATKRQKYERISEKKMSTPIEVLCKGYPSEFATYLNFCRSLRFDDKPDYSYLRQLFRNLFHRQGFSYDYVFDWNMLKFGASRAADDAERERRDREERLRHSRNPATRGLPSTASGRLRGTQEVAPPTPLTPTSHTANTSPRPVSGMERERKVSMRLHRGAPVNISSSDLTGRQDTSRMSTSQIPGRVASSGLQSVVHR
# Sequence of Tyrosine-protein kinase ABL1 (Homo sapiens) (P00519 whole entry): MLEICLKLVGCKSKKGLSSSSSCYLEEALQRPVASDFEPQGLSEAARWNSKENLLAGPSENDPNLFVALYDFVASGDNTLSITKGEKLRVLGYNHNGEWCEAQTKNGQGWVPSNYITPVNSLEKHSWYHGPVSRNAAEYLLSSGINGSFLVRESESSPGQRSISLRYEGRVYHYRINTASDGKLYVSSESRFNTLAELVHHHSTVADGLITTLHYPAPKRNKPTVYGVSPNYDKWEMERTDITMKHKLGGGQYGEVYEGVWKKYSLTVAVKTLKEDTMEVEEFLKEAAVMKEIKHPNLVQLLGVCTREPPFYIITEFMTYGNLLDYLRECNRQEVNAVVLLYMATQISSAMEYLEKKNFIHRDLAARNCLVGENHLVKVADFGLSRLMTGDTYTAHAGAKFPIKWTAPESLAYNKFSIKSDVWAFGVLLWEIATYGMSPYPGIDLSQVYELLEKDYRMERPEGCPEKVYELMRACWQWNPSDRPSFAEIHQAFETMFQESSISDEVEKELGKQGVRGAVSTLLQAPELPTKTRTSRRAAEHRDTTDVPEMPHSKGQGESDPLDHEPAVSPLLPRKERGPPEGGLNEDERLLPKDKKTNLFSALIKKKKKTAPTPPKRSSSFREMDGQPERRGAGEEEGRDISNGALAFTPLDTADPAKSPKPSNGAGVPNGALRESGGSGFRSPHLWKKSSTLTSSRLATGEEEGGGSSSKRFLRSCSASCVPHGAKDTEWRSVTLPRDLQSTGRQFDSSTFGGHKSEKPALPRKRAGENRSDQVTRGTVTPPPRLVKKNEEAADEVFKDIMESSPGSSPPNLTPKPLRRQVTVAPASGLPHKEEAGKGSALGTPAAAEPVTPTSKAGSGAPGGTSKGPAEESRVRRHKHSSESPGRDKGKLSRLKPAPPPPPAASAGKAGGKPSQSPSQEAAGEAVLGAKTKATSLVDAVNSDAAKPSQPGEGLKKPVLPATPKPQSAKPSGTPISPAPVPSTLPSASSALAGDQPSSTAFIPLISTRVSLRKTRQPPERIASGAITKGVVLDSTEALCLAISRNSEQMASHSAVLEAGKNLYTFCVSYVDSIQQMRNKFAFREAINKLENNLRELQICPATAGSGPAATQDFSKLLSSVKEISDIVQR
SMILES,ΔTm [1] [°C],ΔTm [2] [°C],ΔTm [3] [°C],ΔTm [4] [°C],ΔTm [5] [°C],ΔTm [6] [°C],ΔTm [7] [°C],ΔTm [8] [°C]
CN1CC(=O)N2[C@H](c3ccc4c(c3)OCO4)c3[nH]c4ccccc4c3C[C@@H]2C1=O,0.48,-3.03,-0.06,0.06,-0.13,0.16,-2.46,-0.6
O=C(NCC1CCOCC1)c1n[nH]cc1NC(=O)c1c(F)cccc1F,0.15,-2,3.53,1.77,14.4,0.1,1.73,-0.72
O=C(CCCCCCC(=O)Nc1ccc([C@H]2O[C@@H](CSc3nc(-c4ccccc4)c(-c4ccccc4)o3)C[C@@H](c3ccc(CO)cc3)O2)cc1)NO,-3.66,-1.65,-1.26,0,2.86,-12.5,2.82,3.56
CC(C)CCn1c(CN2CCN(C(=O)C3CC3)CC2)nc2c1c(=O)n(C)c(=O)n2C,0.68,-2.93,0.17,-0.39,-0.45,0.11,-2.45,0.08
CCn1ncc2c(NC3CCOCC3)c(-c3nnc(Cc4sc(C)nc4C)o3)cnc21,0.37,-1.68,-0.03,0.21,-0.23,0.54,-2.35,0.22
CNC(=O)Cn1cc(-c2ccc3c(c2)[C@H](F)C[C@]32NC(=O)N(CC(=O)N(Cc3ccc(F)cc3)[C@@H](C)C(F)(F)F)C2=O)cn1,0.95,-4.22,1.31,0.73,1.28,-6.46,-1.03,-1.4
COc1ncc(C)cc1CC[C@@](O)(CC(=O)O)C(=O)O,0.5,-1.94,0.22,-0.36,0.4,0.35,-1.39,-0.23
CCN(CC)C(=O)/C(C#N)=C/c1cc(O)c(O)c([N+](=O)[O-])c1,0.3,0.45,0.11,-0.1,-0.28,0.32,-0.58,0.24
Nc1nc(C(F)(F)F)nc2c1nnn2C[C@H]1CN(Cc2nccs2)CCO1,0.2,-2.15,0.32,-0.15,-0.98,0.32,-1.21,0.71
Cc1ncsc1-c1ccc(CNC(=O)[C@@H]2C[C@@H](O)CN2C(=O)[C@@H](NC(=O)COCC(C)(COCCOCCOCCNC(=O)C[C@@H]2N=C(c3ccc(Cl)cc3)c3c(sc(C)c3C)-n3c(C)nnc32)COCCOCCOCCNC(=O)C[C@@H]2N=C(c3ccc(Cl)cc3)c3c(sc(C)c3C)-n3c(C)nnc32)C(C)(C)C)cc1,-0.19,0,-4.95,-6.12,-4.05,-12,-4.07,-6.48

# Reference: ChEMBL document CHEMBL5724796, “Tm Shift (DSF) assay results for EUbOPEN Chemogenomics Library” (2024)
